In PubChem BioAssay (NCI):
Compounds without any hit were thinned out: in the full panel of roughly 83,000, 20% have a hit.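 Negative percent growth values reflect cell death: -40 means 40% of the cells present at the start died, and -100 means all died.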 Calls of active or inactive are those of the source. How the source made its calls: active means growth percent below 10; inactive means the rest.

Legend:
Assay in all cases: NCI-60 one-dose screen, 48 h (100 = growth as untreated, 0 = no growth, -100 = all killed)
Details in all cases: 10 µM unless noted
[1] = test system: T-47D breast
[2] = test system: BT-549 breast
[3] = test system: MDA-MB-435 melanoma
[4] = test system: SW-620 colon
[5] = test system: MCF7 breast
[6] = test system: HCT-116 colon
[7] = test system: HCC-2998 colon
[8] = test system: KM12 colon

Measured: growth

COCCn1c(-c2csc(-c3cn(C)c4ccc(OC)cc34)n2)cc2cccnc21
active: [1] 8.7% | [7] -3.8%
inactive: [2] 43.6% | [3] 74.5% | [4] 15.1% | [5] 47.5% | [6] 57.2% | [8] 21.5%

O=C1/C(=C/c2ccc(Cl)cc2)COc2ccc(O)c(O)c21
active: [1] -14.8% | [2] 5.45% | [3] 1.56% | [4] -9.64% | [5] 9.76% | [6] 0.395% | [7] 5.98% | [8] -2.9%

CCCC(O)Cn1ncc(C(=O)OCC)c1NC(=O)NCc1ccccc1F (stereo unspecified)
inactive: [1] 87.2% | [2] 90.2% | [3] 103% | [4] 105% | [5] 88% | [6] 73.8% | [7] 87.8% | [8] 97.3%

CCN(CC)CCSc1nc(-c2ccccc2)c(C#N)c(=O)[nH]1
inactive: [1] 93.8% | [2] 94.9% | [3] 103% | [4] 94.4% | [5] 104% | [6] 105% | [8] 118%
active: [7] -6.88%

N#Cc1c(-c2ccccc2)cc(-c2ccccc2)n(CCCCCC(=O)Nc2ccccc2N)c1=O
inactive: [1] 48.3% | [2] 49.5% | [3] 92.1% | [4] 86.2% | [5] 68.4% | [6] 58.1% | [7] 80.5% | [8] 55.3%

CCCCC(=O)c1ccco1
inactive: [1] 79.4% | [2] 102% | [3] 98.8% | [4] 97% | [5] 90.9% | [6] 91.6% | [7] 94.3% | [8] 106%

COC(C(=O)[C@@H](O)[C@@H](C)O)[C@@H]1Cc2cc3cc(O[C@H]4C[C@@H](O[C@H]5C[C@@H](O)[C@H](O)C(C)O5)[C@H](O)C(C)O4)c(C)c(O)c3c(O)c2C(=O)[C@H]1O[C@H]1C[C@@H](O[C@H]2C[C@@H](O[C@H]3C[C@@H](O)[C@H](OC)C(C)O3)[C@@H](O)C(C)O2)[C@H](O)C(C)O1 (stereo partly specified)
active: [1] -0.919% | [2] -22.9% | [3] -54.2% | [5] 6.29% | [7] 1.1%
inactive: [4] 11.3% | [6] 12.1% | [8] 13.7%

O=C(O)CNC1=C(Cl)C(=O)c2ccccc2C1=O
inactive: [1] 78.1% | [2] 87.5% | [3] 102% | [4] 102% | [5] 81.8% | [6] 100% | [7] 114% | [8] 104%

c1cnc2[nH]cc(-c3csc(-c4cn(CCCN5CCOCC5)c5ccccc45)n3)c2c1
inactive: [1] 27.1% | [2] 50.3% | [4] 39.5% | [5] 28.6% | [6] 29.8% | [7] 58.6% | [8] 28.1%
active: [3] 6.18%

CN(C)CC(=O)Nc1ccc2ncnc(Nc3ccc(Oc4cccc(C(F)(F)F)c4)c(Cl)c3)c2c1
inactive: [1] 48.6% | [2] 77.5% | [3] 61% | [4] 64.6% | [5] 41.6% | [6] 44.1% | [7] 23.7% | [8] 55.5%

N#CC1=C(N)Oc2c(sc3c(Br)cccc23)C1c1ccc(F)cc1 (stereo unspecified)
inactive: [1] 50% | [2] 25.3% | [4] 32.2% | [5] 12.1% | [6] 11.9% | [7] 23.5% | [8] 23.1%
active: [3] -10.3%

Clc1ccc(Sc2cnc(-c3ccccc3)o2)cc1
inactive: [1] 84.6% | [2] 96.6% | [3] 101% | [4] 105% | [5] 96.1% | [6] 104% | [7] 99.2% | [8] 102%

CN[C@]12CC3(C=CC(=O)C=C3)O[C@@]1(Cc1ccc(OC)cc1)N(C)C(=O)N2
active: [3] 1.71% | [6] -35.2% | [8] 9.7%
inactive: [1] 16.6% | [2] 41.5% | [4] 11.1% | [5] 23.3% | [7] 32.7%

CC1(C)c2[nH]c3ccccc3c2C[C@]2(C)[C@H]3CC=C4[C@@H]5C[C@@](C)(C(N)=O)CC[C@]5(C)CC[C@@]4(C)[C@]3(C)CC[C@@H]12
active: [1] 9.07%
inactive: [2] 58.7% | [3] 59.3% | [4] 61.2% | [5] 29.3% | [6] 40.9% | [7] 69.6% | [8] 58.2%

COc1ccc(CC(C#N)c2cc3ccccc3[nH]2)cc1 (stereo unspecified)
inactive: [1] 85.5% | [2] 92.8% | [3] 82.2% | [4] 93.6% | [5] 94% | [6] 92.3% | [7] 87.5% | [8] 84.7%

Nc1c(C(=O)Nc2ccncc2)sc2nc3c(cc12)CCCCCC3
inactive: [1] 49.9% | [2] 69.4% | [3] 96% | [4] 103% | [5] 78.5% | [6] 65.5% | [7] 94.1% | [8] 80.7%

O=C(CSc1nc2sc3c(c2c(=O)n1-c1ccccc1)CCCCC3)N/N=C/c1ccc(F)cc1
inactive: [1] 16.9% | [2] 48.4% | [3] 70% | [4] 53% | [5] 26.8% | [7] 106% | [8] 42.6%
active: [6] -26.2%

Brc1ccc2[nH]cc(-c3nonc3-c3c[nH]c4ccccc34)c2c1
inactive: [2] 73.9% | [3] 47.1% | [4] 60.4% | [5] 29.3% | [6] 36.9% | [7] 21.5% | [8] 16%
active: [1] 5.65%

O=C(Nc1cc(Cl)ccc1O)c1ccc(Nc2ccnc(C(F)(F)F)c2)cc1
active: [1] 4.61%
inactive: [2] 34.5% | [3] 51.9% | [4] 40.2% | [5] 22.3% | [6] 16% | [7] 35.1% | [8] 22.4%

CC(O)c1cnc(/C=C2\SC(=S)N(Cc3ccccc3)C2=O)s1 (stereo unspecified)
inactive: [1] 41.7% | [2] 86.9% | [3] 25.3% | [4] 39.7% | [5] 27.4% | [6] 20.2% | [7] 107% | [8] 30.3%

Cc1cc(Cl)ccc1NC(=O)c1cc2ccccc2cc1O
inactive: [1] 12.6% | [2] 26.6% | [3] 30.1% | [4] 11.2% | [7] 15%
active: [5] 2.86% | [6] 7.95% | [8] 7.04%

COc1ccc(OC)c(C(=O)/C=C/c2cc3c(c(OC)c2OC)OCO3)c1
inactive: [1] 70.6% | [2] 65.6% | [3] 63.2% | [4] 68.8% | [5] 31.4% | [6] 43.6% | [7] 86.3% | [8] 55%

O=C1c2ccc3c4ccc5c6c(ccc(c7ccc(c2c37)C(=O)N1CCC[P+](c1ccccc1)(c1ccccc1)c1ccccc1)c64)C(=O)N(CCC[P+](c1ccccc1)(c1ccccc1)c1ccccc1)C5=O
inactive: [1] 41.1% | [2] 74% | [4] 24.5% | [5] 37.1% | [6] 46% | [7] 25.5% | [8] 10.5%
active: [3] 0.931%

Cc1nc2sc(C(=O)Nc3cccc(Cl)c3C)c(N)c2cc1C(=O)c1ccccc1
active: [2] 7.58% | [3] -37.4% | [7] 7.04%
inactive: [1] 36.8% | [4] 27% | [5] 11.1% | [6] 13.1% | [8] 13%

N#CC1CCc2c(c(-c3cn[nH]c3C(F)(F)F)nc3c(F)cc4[nH]ncc4c23)C1 (stereo unspecified)
inactive: [5] 12.9% | [7] 44% | [8] 13.6%
active: [1] 1.96% | [2] -11.6% | [3] 7.99% | [4] 8.48% | [6] 5.5%

CCN1C(=O)N(CC)C2C1NN=c1s/c(=C\c3ccc(Cl)cc3Cl)c(=O)n12 (stereo unspecified)
active: [3] -24.8% | [6] 9.71% | [7] 7.2% | [8] 7.47%
inactive: [1] 58.8% | [2] 15.9% | [4] 20.5% | [5] 14%

CCOC(=O)c1c(NC(=O)c2ccc(C(C)C)cc2)sc2c(CN(C)C)c(O)ccc12
inactive: [1] 61% | [2] 89.7% | [3] 21.3% | [5] 15.2%
active: [4] -58.6% | [6] 4.82% | [7] -55.8% | [8] 1.36%

CC1(C)CC[C@]2(C(=O)O)CC[C@]3(C)C(=CC[C@@H]4[C@@]5(C)C/C(=C/O)C(=O)C(C)(C)[C@@H]5CC[C@]43C)[C@@H]2C1
inactive: [1] 61.9% | [2] 88.6% | [3] 69.7% | [4] 12% | [5] 29.5% | [6] 12.7% | [7] 50.5% | [8] 15.7%

O=Cc1ccc([N+](=O)[O-])s1
inactive: [1] 82.8% | [2] 102% | [3] 110% | [4] 62.5% | [5] 47% | [6] 46.4% | [7] 100% | [8] 102%

O=C(Nc1nn(-c2ccc(Cl)cc2Cl)nc1-c1ccccc1)c1ccccc1
inactive: [1] 103% | [2] 119% | [3] 95.3% | [4] 105% | [5] 105% | [6] 84.3% | [7] 108% | [8] 80.8%

O=C(Cn1c(=O)sc2ccccc21)NNS(=O)(=O)c1ccccc1[N+](=O)[O-]
inactive: [1] 105% | [2] 116% | [3] 98.5% | [4] 103% | [5] 96.5% | [6] 107% | [7] 107% | [8] 99.9%

Nc1nc2c([nH]1)c1[nH]c3ccccc3c1c1[nH]c3ccccc3c21
active: [3] 1.06% | [4] -31.5% | [6] -47.9% | [7] -70.6%
inactive: [1] 32.4% | [2] 64.6% | [5] 13.6% | [8] 39.5%
